Measurements reported in PubChem BioAssay (EPA / NIEHS).
Where “and” joins values, the source holds several entries; their conditions need not be identical. Equal values may be shown once. More than one record can exist for a structure, and the calls need not agree. Calls of active or inactive are those of the source. The calls were made as follows: active = hit-call score of the fitted dose curve at least 0.9, where 1 is the maximum; inactive = score below 0.9.

What follows are compounds tested on Interleukin-1 alpha (IL1a), IL1A (gene 3552) (assay: BSK_IMphg_IL1a: BioMAP Diversity Plus: IMphg Assay for Interleukin-1 alpha (IL1a) Biomarker Activity (AID 2284290)). Conditions: primary human endothelial cells with macrophages.
Procedure: BSK_IMphg is a cell-based, multiplexed-readout assay that uses venular endothelial cells and macrophages, a human vascular primary cell, with measurements taken at 24 hours after chemical dosing in a microplate: 96-well plate.BSK_IMphg_IL1a is an assay component measured in the BSK_IMphg assay. It measures IL-1a antibody related to regulation of gene expression using ELISA technology.Data from the assay component BSK_IMphg_IL1a was analyzed at the endpoint, BSK_IMphg_IL1a, in the positive analysis fitting direction relative to DMSO as the negative control and baseline of activity. Using a type of binding reporter, gain or loss-of-signal activity can be used to understand protein changes. To generalize the intended target to other relatable targets, this assay endpoint is annotated to the 'cytokine' intended target family, where the subfamily is 'interleukins'.
The levels of cell surface (or secreted, indicated by the prefix "s") biomarker endpoints were measured by ELISA. Overt cytotoxicity to cells in confluent adherent cultures (all systems other than the BT system) was assessed by measuring total protein levels using sulforhodamine B (SRB) staining in parallel cultures at the time of biomarker measurements, indicated as SRB endpoints. For proliferation assays for adherent cell types, individual cell types are cultured at sub-confluence and relative cell numbers quantified by SRB staining at time points optimized for each system (48 h: 3C and CASM3C systems; 72 h: BT and HDF3CGF systems; 96 h: SAg system). SRB was performed by staining cells with 0.1% SRB after fixation with 10% TCA and reading wells at 560 nm.Viability and proliferation of PBMC (T cells) was quantified by Alamar Blue reduction for the SAg and BT systems. For PBMC viability (referred to as PBMC Cytotoxicity within the assay endpoint names), cells were plated (75,000/well in a 96-well plate) and then chemical samples added for 1 h before addition of activators, SEB and TSST-1 (20 ng/mL final concentration each). Cells were incubated for 90 h. Then, Alamar Blue (20 uL/well) (Invitrogen, Cat DAL1100) was added for 6 h, and the plates were read with a fluorescence microplate reader at 546/580 nm (excitation/emission). For PBMC proliferation, cells were plated and activated as above but incubated for only 16 h prior to addition of Alamar Blue. Plates were read after 6 h.

Row | SMILES | AC50 | outcome
1 | OCC(F)(F)OC(F)(F)C(F)(F)OC(F)(F)C(F)(F)OC(F)(F)F | 26.6 µM (active) and 47.5 µM (active) | 
2 | O=C(O)C(F)(OC(F)(F)C(F)(F)C(F)(F)F)C(F)(F)F (stereo unspecified) | 220 nM (active) | inactive
3 | O=C(O)C=CC(F)(C(F)(F)F)C(F)(F)F |  | inactive
4 | O=S(=O)(F)C(F)(F)C(F)(F)C(F)(F)C(F)(F)C(F)(F)C(F)(F)C(F)(F)C(F)(F)F |  | inactive
5 | OCC(F)(F)OC(F)(F)C(F)(F)OC(F)(F)CO | 334 nM (active) | inactive
6 | O=C(O)C(F)(F)OC(F)(F)C(F)(F)OC(F)(F)C(=O)O |  | inactive
7 | FC(F)(F)C(F)(C(F)(F)F)C(F)(F)C(F)(F)CC1CO1 (stereo unspecified) |  | inactive
8 | C=CC(=O)OCC(F)(F)C(F)F |  | inactive
9 | CC(O)C(F)(F)C(F)(F)F (stereo unspecified) |  | inactive
10 | COC(=O)C(F)(F)C(F)(F)OC(F)(C(F)(F)F)C(F)(F)OC(F)=C(F)F (stereo unspecified) |  | inactive
11 | OCC(F)(F)OC(F)(F)C(F)(F)OC(F)(F)C(F)(F)OC(F)(F)CO |  | inactive
12 | NC(=O)C(F)(F)C(F)(F)F |  | inactive
13 | O=C(O)C(F)(F)OC(F)(F)C(F)(F)OC(F)(F)F |  | inactive
14 | O=C(O)C(F)(F)C(F)(F)C(=O)O |  | inactive
